The text below walks through data of ChEMBL document CHEMBL3433997, “St. Jude Leishmania screening dataset” (2016).

Holding throughout (format): functional
The target of assay [1] is Solute carrier family 2, facilitated glucose transporter member 1 (Homo sapiens) (UniProt P11166). As to the kind of experiment: ST_JUDE_LEISH: Cytotoxicity at 2uM final concentration against transgenic Leishmania Mexicana promastigotes LmGLUT1 that are glucose transport deficient and complemented with the human glucose transporter GLUT1. Activity is measured by DNA content using SYBR green in vitro.
Solute carrier family 2, facilitated glucose transporter member 1 (Homo sapiens), sequence (P11166 whole entry): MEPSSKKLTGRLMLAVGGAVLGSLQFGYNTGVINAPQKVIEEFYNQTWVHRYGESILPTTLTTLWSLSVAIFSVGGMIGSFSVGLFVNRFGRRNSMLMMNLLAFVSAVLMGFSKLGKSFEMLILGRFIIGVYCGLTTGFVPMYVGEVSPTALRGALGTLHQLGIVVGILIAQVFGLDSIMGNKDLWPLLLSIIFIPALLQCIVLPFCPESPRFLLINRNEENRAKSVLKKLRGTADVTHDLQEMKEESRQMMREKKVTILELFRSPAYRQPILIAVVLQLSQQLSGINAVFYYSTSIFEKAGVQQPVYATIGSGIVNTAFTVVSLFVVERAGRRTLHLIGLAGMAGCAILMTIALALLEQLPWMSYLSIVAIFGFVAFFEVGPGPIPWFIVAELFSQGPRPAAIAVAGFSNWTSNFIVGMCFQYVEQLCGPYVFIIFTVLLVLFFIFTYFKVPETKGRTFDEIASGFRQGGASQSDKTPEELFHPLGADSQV

For assay [2], the target named is Hexose transporter 1 (Plasmodium falciparum) (UniProt O97467). As to the kind of experiment: ST_JUDE_LEISH: Cytotoxicity at 2uM final concentration against transgenic Leishmania Mexicana promastigotes LmPfHT that are glucose transport deficient and complemented with the Plasmodium falciparum hexose transporter. Activity is measured by DNA content using SYBR green in vitro.

Assay [3] deals with Glucose transporter (Leishmania mexicana) (UniProt O61059). As to the kind of experiment: ST_JUDE_LEISH: Cytotoxicity at 2uM final concentration against transgenic Leishmania Mexicana promastigotes LmGT2 that are glucose transport deficient and complemented with the L. Mexicana glucose transporter 2. Activity is measured by DNA content using SYBR green in vitro.

Turning to `O=C(c1ccc(F)c(F)c1)N1CCOC(CCN2CCC(c3ccccc3)CC2)(c2ccc(Cl)c(Cl)c2)C1` (stereo not drawn), the inhibition (as a rule, the relative decrease from the control value, in per cent) in assay [1] stood at 4.15%; in assay [2] it was 2.12%; in assay [3] it was 3.63%.

As for `NC1CCCN(Cc2ccc(-c3cccc(-c4nc5cc(F)ccc5[nH]4)c3)cc2)C1` (stereo not drawn), the inhibition was -0.79% in assay [1], 0.23% in assay [2] and -1.33% in assay [3].

For the compound `CCN(CC)CCCC(C)Nc1c2cc(OC)ccc2nc2cc(Cl)c([N+](=O)[O-])cc12` (stereo not drawn), the inhibition in assay [1] is 1.29%; in assay [2] it was 0.73%; in assay [3] it was 0.82%.

For the compound `CCCc1ccc(C(=O)N2C(c3nccs3)C(C(N)=O)CC2(CC(C)C)C(=O)O)cc1` (stereo not drawn), the inhibition came out at 1.38% in assay [1], 2.07% in assay [2] and 0.37% in assay [3].

Take `Cc1ccc(CCOCCCCCNCC(O)c2cc(Cl)c(N)c(Cl)c2)cc1` (stereo not drawn): the inhibition is 1.04% in assay [1], -1.13% in assay [2] and 0.95% in assay [3].

Take `CN(C)C(C)(C)CN(Cc1ccc(-c2ccc(C(F)(F)F)cc2)cc1)C(=O)Cn1c(CCc2cccc(F)c2F)nc(=O)c2ccccc21`: the inhibition in assay [1] is 1.52%; in assay [2], 0.48%; in assay [3], 0.79%.

In the case of `CCNCc1ccc(-c2cccc(-c3nc4ccccc4[nH]3)c2)cc1`, the inhibition in assay [1] was 1.09%; in assay [2], 1.16%; in assay [3], 3.49%.

As to `Cc1ccc2ccccc2c1CCCON1C(=N)N=C(N)NC1(C)C`, the inhibition in assay [1] amounted to 4.76%; in assay [2] it was 3.93%; in assay [3], 2.74%.

Regarding `Cc1cccc2nc(-c3ccc(-c4cccc(CNCCN(C)C)c4)cc3)[nH]c12`, the inhibition in assay [1] came out at 3.31%; in assay [2] it was 2.84%; in assay [3], 0.95%.

Consider `O=C(Nc1cccc(-c2nn3ncccc3c2-c2ccnc(Nc3cccnc3)n2)c1)c1c(F)cccc1F`, for which the results for the inhibition in assay [1], in assay [2] and in assay [3] were 1.51%, 3.78% and 2.21%, respectively.

For the compound `COc1ccc(-c2ccc(NC(=O)c3ccc(Cl)cc3)cc2)cc1CN(C)CCN(C)C`, the inhibition was found to be 9.47% in assay [1], 4.95% in assay [2] and 2.75% in assay [3].

Take `O=C(NCCCCN1CCC(c2ccc3c(c2OCC2CC2)CCCC3)CC1)c1ccc(NC(=O)c2ccc(Cl)cc2)cc1`: the values for the inhibition in assay [1], in assay [2] and in assay [3] were 7.74%, 6.44% and 8.96%, respectively.

As for `CC(C)c1ccc(C2CCN(CCCCNC(=O)c3ccc(NC(=O)c4ccc(C(F)(F)F)cc4)cc3)CC2)c(O)c1`, the inhibition worked out at 4.75% in assay [1], 3.96% in assay [2] and 1.92% in assay [3].

Regarding `Cc1[nH]c(C)c(-c2ccc(-c3ccc4c(c3)OCO4)nc2)c(=O)c1Br`, the inhibition in assay [1] is 0.29%; in assay [2] it was 1.09%; in assay [3], 0.07%.

In the case of `COc1cc(SC)ccc1C(=O)N1CC(C)CC(C)C1` (stereo not drawn), the inhibition in assay [1] is 11.1%; in assay [2] it was 11.1%; in assay [3] it was 9.2%.

On to `O=C(Nc1ccc(OC2CCN(Cc3ccccc3)C2)c(Cl)c1)c1ccsc1` (stereo not drawn), for which the inhibition in assay [1] is 1.05%; in assay [2], 2.26%; in assay [3], 2.75%.

Take `CCCCNC(=O)C1CCCN(C(=O)c2ccc(O)c(-c3ccc(Cl)c(Cl)c3)c2)C1` (stereo not drawn): the results for the inhibition in assay [1], in assay [2] and in assay [3] were 1.28%, 1.16% and 0.69%, respectively.

Regarding `O=C(Nc1ccc(Cl)cc1)OCCn1nnnc1C(c1ccc(Cl)cc1)N1CCOCC1` (stereo not drawn), the inhibition was determined as 2.79% in assay [1], 0.7% in assay [2] and 2.38% in assay [3].

On to `Cn1cncc1C(=O)Nc1cccc(-c2cccc(-c3nc4cc(F)ccc4[nH]3)c2)c1`, for which the inhibition is 4% in assay [1], 3.24% in assay [2] and 1.75% in assay [3].

Regarding `CN1CCN(CCCN(Cc2cccc(-c3ccc(CNC4CCCC4)cc3)c2)C(=O)/C=C/c2ccccc2)CC1`, the inhibition in assay [1] stood at 6.1%; in assay [2] it was 7.29%; in assay [3], 4.93%.

For `COc1ccc2c(c1)[nH]c1c(/C=C/c3ccc([N+](=O)[O-])cc3)nccc12`, the inhibition in assay [1] amounted to 3.75%; in assay [2] it was 4.42%; in assay [3], 3.6%.

On to `N=C(N)c1ccc(NC(=O)c2cc(Sc3ccc(O)c(C(=O)Nc4ccc(C(=N)N)cc4)c3)ccc2O)cc1`, for which the inhibition in assay [1] is 9.7%; in assay [2], 10.9%; in assay [3], 4.34%.

Turning to `Oc1ccc(CN2CCC(N3CCN(CCc4ccccc4)CC3)C(O)C2)cc1Cl` (stereo not drawn), the values for the inhibition in assay [1], in assay [2] and in assay [3] were 1.3%, -0.2% and 2.61%, respectively.

`Cn1nccc1C(=O)NCCNCc1cccc(-c2ccc(-c3nc4ccccc4[nH]3)cc2)c1`: the figures for the inhibition in assay [1], in assay [2] and in assay [3] were 0.23%, 0.79% and -1.98%, respectively.

`CN(C)CCCOc1cccc(NC(=O)Nc2ccc(Cl)c(Cl)c2)c1`: the inhibition in assay [1] was -1.47%; in assay [2], -0.6%; in assay [3], -1.24%.

On to `COc1ccc2nccc([C@@H](O)CN3CCC(NC(=O)C(c4cc5ccccc5o4)N4CCN(c5ccccc5OC)CC4)CC3)c2c1` (stereo partly drawn), for which the inhibition in assay [1] is 1.2%; in assay [2] it was 0.92%; in assay [3] it was -0.23%.

Take `CCc1cccc(NC(=O)c2ccc(CN3CCCN(CC4CCCCC4)CC3)cc2)c1`: the inhibition in assay [1] stood at 10.3%; in assay [2] it was 10%; in assay [3] it was 13.4%.

For the compound `Cc1ccc(F)c(OC2CCN(c3ccc(C(=O)NC4CC4)cn3)CC2)c1`, the inhibition in assay [1] is 0.56%; in assay [2], 1.76%; in assay [3] it was -3.52%.

For the compound `Cc1ccc(NC(=O)c2ccc3ncccc3c2)cc1OC1CCN(Cc2ccc(F)cc2)CC1`, the inhibition in assay [1] came out at 6.67%; in assay [2], 3.46%; in assay [3], 5.46%.

For `COc1cc2nc(N3CCC(CNC(=O)c4cc5ccccc5s4)CC3)nc(N)c2cc1OC`, the inhibition was 11.8% in assay [1], 11% in assay [2] and 10.4% in assay [3].

`COc1ccc2nccc([C@@H](O)CN3CCC(NCc4[nH]c5ccccc5c4F)CC3)c2c1`: the inhibition in assay [1] was found to be 9.88%; in assay [2], 9.58%; in assay [3], 1.18%.

Consider `COc1cccc(C(=O)C2CC2CN(C)CCC(O)c2ccc(Cl)c(Cl)c2)c1` (stereo not drawn), for which the inhibition in assay [1] was found to be 3.35%; in assay [2] it was 3.48%; in assay [3] it was 4.04%.

Regarding `CCC(C)(C)NC(=O)C(c1cccc(OC)c1)N(C(=O)CNC(=O)c1cccs1)c1ccc2c(c1)OCCO2` (stereo not drawn), the values for the inhibition in assay [1], in assay [2] and in assay [3] were 6.74%, 6.4% and 6.92%, respectively.

Consider `Cc1ccnc(Nc2nc(-c3ccccn3)cs2)c1`, for which the values for the inhibition in assay [1], in assay [2] and in assay [3] were 10.1%, 22.4% and -2.74%, respectively.

Consider `Cc1nc2ccccc2c(=O)n1NCc1ccc(Cl)c(Cl)c1`, for which the inhibition is -1.5% in assay [1], -1.58% in assay [2] and 0.11% in assay [3].

For `O=C(NCCCCCN1CCC(c2c[nH]c3ccccc23)CC1)c1ccc(Cl)c(Cl)c1`, the inhibition was 2.42% in assay [1], 4.92% in assay [2] and 2.52% in assay [3].
